Shown are actives, neighbours in structure and some others; about 0.49% of the full set was active somewhere.
ASM inhibitor: human S-ASM enzyme inhibition | hit rate 0.006% among 340,000 | placental ASM, HMU-PC fluorogenic substrate, 60 min | Potency, µM (doses to about 57.5 µM), for inactives: at the highest dose activity change, negative = inhibition, hits mostly inhibitors | P17405; further: potency means the concentration at half of the fitted maximal effect
Target sequence (P17405 47-631 limits assumed): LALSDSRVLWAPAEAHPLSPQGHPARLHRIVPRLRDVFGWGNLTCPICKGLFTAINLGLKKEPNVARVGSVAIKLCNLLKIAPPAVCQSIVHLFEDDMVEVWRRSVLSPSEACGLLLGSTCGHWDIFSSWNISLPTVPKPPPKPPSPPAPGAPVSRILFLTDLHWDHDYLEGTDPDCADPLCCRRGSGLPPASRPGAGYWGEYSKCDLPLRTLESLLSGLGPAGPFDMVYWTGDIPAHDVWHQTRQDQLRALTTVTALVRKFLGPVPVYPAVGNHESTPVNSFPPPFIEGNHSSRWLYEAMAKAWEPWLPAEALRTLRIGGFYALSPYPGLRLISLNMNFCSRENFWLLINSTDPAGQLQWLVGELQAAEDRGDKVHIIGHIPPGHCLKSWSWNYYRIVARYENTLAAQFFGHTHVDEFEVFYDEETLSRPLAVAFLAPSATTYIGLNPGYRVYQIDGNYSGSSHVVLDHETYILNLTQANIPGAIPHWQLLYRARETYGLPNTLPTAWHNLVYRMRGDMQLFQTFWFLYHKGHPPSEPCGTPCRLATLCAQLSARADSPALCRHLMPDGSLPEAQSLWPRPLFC
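Steps: dispense placental human ASM, pin compound, wait 10 min at room temperature, add HMU-PC0 substrate at 9 uM final, incubate 60 min at 37 °C, add stop solution raising pH to 10, read fluorescence.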
BCR signal inh: blocks chronic active B-cell receptor signaling | Potency, µM (titrated, usually from 46.1 µM), for inactives: at the highest dose activity change, negative = inhibition, usual class: inhibitors | AID 493014 | ABC-DLBCL IkBa-CBG/CBR reporter, luminescence ratio, 4 h | hit rate 0.05% among 340,000; active means well fitted inhibition curve with a large enough effect in the signal ratio, with a control signal flat, not every such curve was filed as active; inconclusive means small, poorly fitted or top-dose-only effect, or effect the other way, or a change in a side signal; the % refers to the signal ratio;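 further: potency means the concentration at half of the fitted maximal effect; plate controls were basal doxycycline-induced cells for no effect and cells given 10 µM MG132 for full effect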
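Doxycycline induced both beetle luciferases in TMD8 lymphoma cells; IKK-driven degradation limits the IkappaBalpha-fused green signal, while red luminescence normalises for cell number and nonspecific effects. Compounds tested up to 46 uM, 4 hrs.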
TCR activator: activates T cell receptor signaling; Potency, µM (highest dose often 9.22 µM), for the others: at the highest dose activation of IL-2 secretion, hits mostly activators; 330,000 tested, under 10 active; primary human leukocytes, anti-CD3, IL-2 HTRF, 48 h; AID 504894; further: % of control where 0% means no effect
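Using a-CD3 beads without co-stimulation, primary human leukocytes were exposed to compounds for 48 hr. An HTRF IL-2 kit measured the cytokine, with europium-to-d2 energy transfer producing emission at 665nm upon 320nm excitation.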
Tb PFK block: inhibitors of T. brucei phosphofructokinase | T. brucei PFK, ADP-Glo luminescence | Potency, µM (titrated, usually from 57.5 µM), inactives show at the highest dose activity, negative = inhibition, usual class: inhibitors | hit rate 0.17% among 330,000;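 further: potency means the concentration at half of the fitted maximal effect; 0% = uninhibited 1x PFK enzyme wells and -100% = no-enzyme wells; nearly all actives have a fitted effect of over 60% in size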
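ADP-Glo luminescence quantified ADP after 45 min at room temperature, with 1.25 nM T. brucei PFK, 0.1 mM ATP and 0.5 mM fructose-6-phosphate in pH 8.0 TEA buffer. qHTS titrations up to 57 µM; curves classified by quality.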
CCT modulator: cytosolic chaperonin activity modulation; purified chaperonin ATPase assay, HTRF ADP detection, 30 min; activity change, % (concentration not given with the values), hits read low; hit rate 0.3% among 360,000; AID 651819; in the data active means activity change below about -30%; further: on the % scale 0 is the no-effect control and ±100 the full control effect
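TRiC at 40 or 20 nM final (batch-dependent) in 30 mM Tris pH 7.4, 100 mM KCl, 5 mM MgCl2, 1 mM DTT, with compound at single 76 uM and 10 uM ATP, 30 min at 37 deg C. ADP detected by HTRF Transcreener, 665/615 ratio.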
* hit, by the source's call; ? = inconclusive; . = not tested or not shown; ! = a repeat was not active; [ ] = remark or other dose. Unless noted, the call rests on the fitted dose curve; in most records, active means well fitted curve in the direction sought with a large enough effect; inconclusive means small, poorly fitted or top-dose-only effect, or another doubt; inactive means no such curve, though single readings can be large; an effect the other way counts as inactive or inconclusive.

SMILES | ASM inhibitor | BCR signal inh | TCR activator | Tb PFK block | CCT modulator
CCOc1ccc(N2CC(NC(=O)c3ccc(S(=O)(=O)N4CCCCC4)cc3)CC2=O)cc1 (stereo unspecified) | . | 1% | . | . | .
Cc1cc(C)c2c(=O)n(CC(=O)NCCCN3CCN(c4ccccc4F)CC3)sc2n1 | 2% | 9% | 11% | 12µM* | 0
CCN(CC)S(=O)(=O)c1ccc(OC)c(NC(=O)C(C)Oc2ccc3c(C)cc(=O)oc3c2)c1 (stereo unspecified) | 6% | 0% | -1%[46.1 µM] | 0% | -31*
Cc1ccc2c(c1)S(=O)(=O)c1ccc3ccccc3c1N2 | 13% | . | -1% | . | -37*
CC(=O)c1ccc(OCc2cc(C(=O)N3CCC(c4ccncc4)CC3)no2)cc1 | -2% | -3% | -2% | 7% | -49*
CCOC(=O)N1CCN(C(=O)CCS(=O)(=O)c2ccc3c(c2)CC(C)N3C(=O)CC)CC1 (stereo unspecified) | -10% | -7% | -1% | -6% | -77*
CCCCn1c(=N)c(S(=O)(=O)c2ccc(C)cc2)cc2c(=O)n3cc(C)ccc3nc21 | . | 20% | . | . | .
Cc1[nH]c2ccccc2c1CCO | 4% | 0% | 7% | -8% | -31*
O=C(CCS(=O)(=O)c1ccc(Br)cc1)NCc1ccc(F)cc1 | 3% | 7% | -6% | 24µM* | -80*
COc1ccc([C@@H]2CC=C(C(=O)O)[C@H](c3ccccc3)N2S(=O)(=O)c2ccccc2C)cc1 | 4% | 2% | -10% | 3% | -49*
Cc1ccc(-c2cc(C(=O)Nc3ccc4c(c3)OCCO4)c3ccccc3n2)cc1 | -12% | -2% | 6% | -5% | -33*
CC(=C/c1ccccc1)/C=N/Nc1nc(N2CCOCC2)nc(N2CCOCC2)n1 | -1% | -1% | -6%[46.1 µM] | 1% | -49*
O=C(CNC(=O)COc1ccccc1)NCc1cccnc1 | -19% | 1% | -4% | 2% | -41*
O=c1c(Cl)c(NCc2ccc(F)cc2)cnn1C12CC3CC(CC(C3)C1)C2 | -2% | ? | 3%[46.1 µM] | 0% | -31*
Cc1cccc2cc(C#N)c(SCC(=O)N3CC(=O)Nc4ccccc43)nc12 | -5% | ? | 1% | 0% | -45*
Cc1cc(=O)[nH]c2nnc(SCc3ccccc3F)n12 | . | -7% | . | . | .
CCN(C(=O)COC(=O)c1cccnc1)c1cccc2ccccc12 | -1% | -1% | . | 0% | -50*
O=C(CCC(=O)N1CCOc2ccc(Cl)cc21)NCc1ccccc1 | 2% | 10% | -1% | -11% | -1
O=C(COC(=O)c1cc(-c2ccccc2Cl)nc2ccccc12)Nc1ncc(C(F)(F)F)cc1Cl | -4% | 0% | -3%[46.1 µM] | -2% | 1
Cn1nc(C(=O)OCC(=O)NCc2ccc(Cl)cc2)c2ccccc2c1=O | -9% | -4% | -3% | -13% | 0
COc1ccc(-c2[nH]nc3nc(N4CCN(C(=O)c5ccoc5)CC4)cc(C(F)(F)F)c23)cc1 | . | . | . | . | -40*
COc1ccc(-c2cc3nc(C)cc(N4CCN(C(=O)c5ccoc5)CC4)n3n2)cc1 | . | . | . | . | -3
CN(C(=O)C(C)(C)C)[C@H]1C[C@H]2c3[nH]c4ccccc4c3CCN2C(=O)[C@H]1CO | . | . | . | . | 0
N#Cc1cc(O)c(-n2nnc3ccccc32)cc1C#N | 0% | 12% | 2% | -6% | -1
CCn1c(C)nc2cc(S(=O)(=O)C(F)(F)C(F)C(F)(F)F)ccc21 (stereo unspecified) | 0% | 2% | 2% | 0% | -48*
O=C(CSc1nnnn1C1CC1)N1CCN(c2ccccc2F)CC1 | 1% | 7% | 0% | -8% | 0
CCCc1nc(SCC(=O)N2CCN(c3ccccc3)CC2)c2c(=O)n(C)c(=O)n(C)c2n1 | -6% | 0% | -5%[46.1 µM] | 0% | -39*
CC1CCN(C(=O)COC(=O)c2cc(Cl)c3c(c2)OCO3)CC1 | 5% | 0% | -3% | 7% | 1
CC(=O)c1cccc(Nc2ncnc3c2cnn3-c2cccc(Cl)c2)c1 | . | 14% | . | . | .
COc1ccc(NC(=O)CSc2nc(-c3ccc(C)cc3)cc(C(F)(F)F)c2C#N)cc1 | 9% | -2% | . | 1% | -1

Screens deposited in PubChem BioAssay by National Center for Advancing Translational Sciences (NCATS).
